# Data reported in ChEMBL document CHEMBL1157539, “Thousands of chemical starting points for antimalarial lead identification” (Nature, 2010).
# Columns and labels:
# Format in all cases: functional
# [1] = system: Plasmodium falciparum; experiment: GSK_TCMDC: Inhibition of Plasmodium falciparum 3D7 in whole red blood cells, using parasite LDH activity as an index of growth. Test compounds present at 2uM
# [2] = system: Plasmodium falciparum; experiment: GSK_TCMDC: Inhibition of Plasmodium falciparum Dd2 in whole red blood cells, using parasite LDH activity as an index of growth. Test compounds present at 2uM
# [3] = system: HepG2; experiment: GSK_TCMDC: Percent inhibition of human HepG2 cell line. Test compounds present at 10uM.
Structure (SMILES),Inhibition [1] [%],Inhibition [2] [%],Inhibition [3] [%]
CN1CCN(c2ccc(-c3cc(-c4cc(F)c(F)c(F)c4)cnc3N)cc2)CC1,88,12,58
COc1ccccc1NC(=O)OC(COc1ccc(N)cc1)CN1CC=C(c2ccccc2)CC1.O=C(O)C(F)(F)F (stereo not drawn),90,81,16
N#Cc1ccc2c(c1)CN(C1CCC(NC(=O)C3=Cc4cc(Cl)ccc4OC3)CC1)CCC2 (stereo not drawn),93,8,0
Cc1cccc2nc(-c3ccc(-c4cccc(NC(=O)COc5ccccc5C(N)=O)c4)s3)[nH]c12,99,19,80
CC(=O)Nc1ccc(CN2CCC(NC(=O)c3cc(-c4ccc(N(C)C)cc4)cs3)C2)cc1.O=C(O)C(F)(F)F (stereo not drawn),83,1,15
CN(C)CC(O)C(O)(c1ccccc1)c1ccc(F)cc1.Cl (stereo not drawn),93,10,0
O=C(NC(c1ccc(Cl)cc1)c1ccc2cccnc2c1O)c1ccccc1 (stereo not drawn),87,80,44
C=CC[C@H](C[C@H](O)[C@H](Cc1ccccc1)NC(=O)c1ccc(-n2cccn2)cc1)C(=O)NC1CCCCC1,96,0,1
O=C(/C=C/c1ccc(Cl)c(Cl)c1)NCCCCCN1CCC(c2c[nH]c3cc(O)ccc23)CC1,100,2,32
CC(C)(C)Nc1nc(Nc2cccc([N+](=O)[O-])c2)nc(-n2ccnc2)n1,98,41,10
Cn1nc(-c2ccc(NC(=O)Nc3cc(C(F)(F)F)ccc3F)cc2)c2cnc(NCCCCN3CCCC3)nc21.O=C(O)C(F)(F)F,98,74,88
CCC(C)C#Cc1c(C)nc(N)nc1N (stereo not drawn),96,0,53
O=C(NCCc1ccccc1)N(Cc1cccc(-c2ccc(CNCc3ccc4c(c3)OCO4)cc2)c1)C1CCN(Cc2ccccc2)CC1.O=C(O)C(F)(F)F,94,70,11
O=C(Cc1ccccc1)NC(c1ccccc1)c1ccc2cccnc2c1O (stereo not drawn),89,61,49
COc1ccc(NC(=O)Nc2cccc(-c3ccc(-c4nc5cccc(C)c5[nH]4)s3)c2)cc1,100,32,23
CCCCC(=O)Nc1nc2ccc([N+](=O)[O-])cc2s1,91,69,9
CS(=O)(=O)c1ccc(CCNCc2ccc(-c3ccc(CNC4Cc5ccccc5C4)cc3)nc2)cc1.O=C(O)C(F)(F)F,100,80,18
Cc1ccc(OC2CCN(c3ccc(C(=O)NC4CC4)cn3)CC2)cc1,87,75,11
CN(C)c1ccc(CN2CCC(NC(=O)c3ccc(-c4cccc(F)c4)s3)CC2)cc1.O=C(O)C(F)(F)F,91,18,55

Structure (SMILES),Inhibition [1] [%],Inhibition [2] [%],Inhibition [3] [%]
Cl.NC(=O)Nc1ccc2cn[nH]c2c1,97,0,4
CCOc1cc(C)ccc1N1CCN(CCN2CCC(NC(=O)c3ccc(-c4ccc(C#N)cc4)cc3)CC2)CC1,84,3,9
CC(C)CNC(=O)c1cncc(-c2cccc(CNC3Cc4ccccc4C3)c2)c1.O=C(O)C(F)(F)F,100,19,4
CC(C)CCN(Cc1cncn1Cc1cccc(C(F)(F)F)c1)C(=O)c1cncc(-c2ccccc2)c1,100,4,15
CCCCNc1cc(C)nc(NCc2ccccc2)n1,97,37,23
CCc1cccc(NC(=O)/C=C/c2ccc3c(c2)CN(C)CC3)c1,94,91,8
OC(CNc1ccnc(Nc2cccc(CCN3CCOCC3)c2)n1)c1ccccc1 (stereo not drawn),100,14,34
COc1ccc(CN2CCCN(Cc3cccc(NC(=O)c4ccc(-c5ccccc5)cc4)c3)CC2)cc1.O=C(O)C(F)(F)F,94,24,37
Cc1cc(N2CCCC2)nc(Nc2ccc(NC(=O)c3ccccc3F)cc2)n1,98,44,36
O=C(C=Cc1ccc(Cl)c(Cl)c1)NCCCCCN1CCC(CCNC(=O)c2sc3ccccc3c2Cl)CC1,88,6,27
Cl.c1ccc(C(c2cccs2)N2CCN(Cc3ccc(OCCCN4CCCCC4)cc3)CC2)cc1 (stereo not drawn),91,14,41
N#Cc1ccc(-c2ccc(C(=O)NCCCCN3CCC(c4ccc5c(c4OCC(N)=O)CCCC5)CC3)cc2)cc1,87,23,21
CC[C@H]1CN(Cc2ccco2)CC[C@H]1CCCc1ccnc2ccc(O)cc12,93,14,31
Cc1cccc2nc(-c3ccc(-c4cccc(CN5CCC(CCN6CCCCC6)CC5)c4)s3)[nH]c12.O=C(O)C(F)(F)F,100,100,99
CC(C)(C)c1cc(C(=O)Nc2ccc(C(=N)N)cc2)c(O)c(C(C)(C)C)c1.O=C(O)C(F)(F)F,100,88,4
COc1cc2nc(N3CCC(CNC(=O)c4ccc(-c5ccc(-c6noc(C)n6)cc5C)cc4)CC3)nc(N)c2cc1OC,100,99,99
CCn1c(C(C)C)cc2c3c(N)nc(N)nc3ccc21,92,0,67
CC(C)c1ccc(NC(=O)c2ccc(CN3CCCN(CC4CCCCC4)CC3)cc2)cc1.O=C(O)C(F)(F)F,90,34,50
O=C(C=Cc1ccc(-c2nc3ccccc3[nH]2)cc1)NC1CCN(Cc2ccccc2)CC1,99,88,15

Structure (SMILES),Inhibition [1] [%],Inhibition [2] [%],Inhibition [3] [%]
COc1cc2nc(NCCn3cccn3)nc(NCCc3ccccc3)c2cc1OC,100,100,12
O=C(NCCN1CCOCC1)c1ccc(O)c(-c2cccc(C(F)(F)F)c2)c1,95,48,0
COc1ccc(CCNCCCCCCNCCc2ccc(Cl)c(Cl)c2)cc1OC.Cl,100,10,59
O=C(NC1CCCCC1)N(Cc1cccc(-c2cccc(CNC3CCCC3)c2)c1)C1CCN(Cc2ccccc2)CC1.O=C(O)C(F)(F)F,96,90,64
CCc1ccc(-c2nc3cc(NC(=O)c4ccc([N+](=O)[O-])o4)ccc3o2)cc1,97,80,4
O=C(/C=C/c1ccc(Cl)c(Cl)c1)NCCCCCN1CCC(NC(=O)Nc2ccc(Cl)cc2Cl)CC1,91,33,96
Cc1cc(NC(=O)c2sc3ccccc3c2O)no1,96,25,6
N#Cc1cnc(Nc2ccc(Oc3ccccc3)cc2)nc1Nc1cccc(S(N)(=O)=O)c1,96,86,74
CC(C)N1CCN(C(CN2CCN(CCCOc3cccc(-c4ccccc4)c3)CC2)c2ccc(F)cc2)CC1.Cl (stereo not drawn),100,99,100
O=C(Cc1c[nH]cn1)Nc1cccc(-c2cccc(-c3nc4cc(F)ccc4[nH]3)c2)c1,100,97,21
Cn1cncc1C(=O)Nc1cccc(-c2ccc(-c3nc4cc(F)ccc4[nH]3)s2)c1,99,27,0
CC(=O)c1cccc2cc(C(=O)NC3CCC(CCN4CCc5ccc(C#N)cc5C4)CC3)[nH]c12.Cl (stereo not drawn),100,17,12
CCCCCNc1nc2nc(N)nc(N)c2nc1-c1ccccc1.Cl,91,0,9
CN1CCN(c2cc(NC(=O)c3ccc(-c4ccc(C#N)cc4)cc3)ccc2Cl)CC1,100,94,29
O=S(=O)(c1c(Cl)cc(Cl)cc1Cl)N1CCCCC(c2ccc(C(F)(F)F)cc2)=N1,98,99,6
Cl.N=C(N)Nc1cccc(NC(=O)Nc2cccc(NC(=N)N)c2)c1,87,71,0
COc1ccc(O)c(C(=O)c2cc(C(=O)NCCc3ccccc3)c(=O)n(CCc3ccccc3)c2)c1,97,18,11
Cc1cc(N)c2cc(NC(=O)CCC(=O)Nc3ccc4nc(C)cc(N)c4c3)ccc2n1,85,77,0
